Experimental data as given in the supplement of paper PMC11732987, “Enantioselective OTUD7B fragment discovery through chemoproteomics screening and high-throughput optimisation” (Communications Chemistry, 2025).

How the values were obtained:
Test in all cases: log2 ratio of Biotin-Ahx-Ub-VS probe labelling (fragment/DMSO); higher = less target engagement (more negative = stronger competition), active = hit call of the paper (q ≤ 0.05, log2 ratio ≤ -1)
Settings in all cases: compound concentration: 200 uM; treatment time: 3 h
[1] = molecular target: USP9X (UniProt Q93008)
Outline: (§1)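 HEK293T lysate (495 µg per sample, in Tris/CHAPS/IGEPAL buffer with protease inhibitors) was exposed in triplicate for 3 h to fragment at 200 µM or to vehicle, then to Biotin-Ahx-Ub-VS at 0.5 µM final for 1 h. Labelled DUBs were enriched on NeutrAvidin, digested with LysC and trypsin, and analysed by diaPASEF LC-MS/MS. Spectronaut label-free quantities were normalised to the global median, and values are average log2 ratios of fragment over vehicle from an unpaired t-test. Only proteins with ≥2 unique peptides were used.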

[2] = molecular target: UniProt O00487
Outline: as §1

[3] = molecular target: UniProt O00507
Outline: as §1

[4] = molecular target: UniProt P51784
Outline: as §1

[5] = molecular target: T1, UniProt Q5T2D3
T1 sequence (whole entry): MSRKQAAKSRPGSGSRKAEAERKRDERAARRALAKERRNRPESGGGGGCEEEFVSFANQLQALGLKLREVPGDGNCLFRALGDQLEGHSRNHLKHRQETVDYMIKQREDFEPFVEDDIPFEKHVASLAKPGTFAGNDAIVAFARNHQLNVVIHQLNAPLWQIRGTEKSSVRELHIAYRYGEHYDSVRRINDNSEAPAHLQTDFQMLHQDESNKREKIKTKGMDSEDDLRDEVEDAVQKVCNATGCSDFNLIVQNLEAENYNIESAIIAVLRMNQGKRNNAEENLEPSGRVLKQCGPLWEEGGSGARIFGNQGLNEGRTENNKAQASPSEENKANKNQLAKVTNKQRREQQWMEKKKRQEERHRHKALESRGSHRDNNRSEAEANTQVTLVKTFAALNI
Outline: as §1

[6] = molecular target: T2, UniProt Q8TE49
T2 sequence (whole entry): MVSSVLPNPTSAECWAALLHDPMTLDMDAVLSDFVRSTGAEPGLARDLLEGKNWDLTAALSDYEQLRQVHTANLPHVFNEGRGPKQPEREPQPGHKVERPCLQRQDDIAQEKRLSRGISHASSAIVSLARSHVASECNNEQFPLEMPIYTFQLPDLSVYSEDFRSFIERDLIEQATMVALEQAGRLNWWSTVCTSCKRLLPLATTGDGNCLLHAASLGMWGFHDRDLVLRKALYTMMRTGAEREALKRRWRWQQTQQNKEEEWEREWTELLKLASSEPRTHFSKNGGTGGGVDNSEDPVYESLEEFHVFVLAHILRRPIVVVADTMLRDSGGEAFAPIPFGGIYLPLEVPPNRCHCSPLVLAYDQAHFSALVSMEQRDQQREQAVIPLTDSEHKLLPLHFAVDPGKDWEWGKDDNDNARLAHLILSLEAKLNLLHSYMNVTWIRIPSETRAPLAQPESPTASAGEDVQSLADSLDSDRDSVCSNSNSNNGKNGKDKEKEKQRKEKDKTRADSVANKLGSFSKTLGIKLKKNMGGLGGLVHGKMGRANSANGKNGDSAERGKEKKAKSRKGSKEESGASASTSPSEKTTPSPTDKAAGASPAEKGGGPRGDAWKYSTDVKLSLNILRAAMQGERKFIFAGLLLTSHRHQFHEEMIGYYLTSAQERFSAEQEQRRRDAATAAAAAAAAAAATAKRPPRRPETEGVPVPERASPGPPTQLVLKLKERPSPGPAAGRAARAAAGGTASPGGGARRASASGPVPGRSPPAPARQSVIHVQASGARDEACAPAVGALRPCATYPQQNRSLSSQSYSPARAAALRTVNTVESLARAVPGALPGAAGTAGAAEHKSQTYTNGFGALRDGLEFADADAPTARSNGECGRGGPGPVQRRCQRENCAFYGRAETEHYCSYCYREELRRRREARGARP
Outline: as §1

[7] = molecular target: T3, UniProt Q9P2H5
T3 sequence (whole entry): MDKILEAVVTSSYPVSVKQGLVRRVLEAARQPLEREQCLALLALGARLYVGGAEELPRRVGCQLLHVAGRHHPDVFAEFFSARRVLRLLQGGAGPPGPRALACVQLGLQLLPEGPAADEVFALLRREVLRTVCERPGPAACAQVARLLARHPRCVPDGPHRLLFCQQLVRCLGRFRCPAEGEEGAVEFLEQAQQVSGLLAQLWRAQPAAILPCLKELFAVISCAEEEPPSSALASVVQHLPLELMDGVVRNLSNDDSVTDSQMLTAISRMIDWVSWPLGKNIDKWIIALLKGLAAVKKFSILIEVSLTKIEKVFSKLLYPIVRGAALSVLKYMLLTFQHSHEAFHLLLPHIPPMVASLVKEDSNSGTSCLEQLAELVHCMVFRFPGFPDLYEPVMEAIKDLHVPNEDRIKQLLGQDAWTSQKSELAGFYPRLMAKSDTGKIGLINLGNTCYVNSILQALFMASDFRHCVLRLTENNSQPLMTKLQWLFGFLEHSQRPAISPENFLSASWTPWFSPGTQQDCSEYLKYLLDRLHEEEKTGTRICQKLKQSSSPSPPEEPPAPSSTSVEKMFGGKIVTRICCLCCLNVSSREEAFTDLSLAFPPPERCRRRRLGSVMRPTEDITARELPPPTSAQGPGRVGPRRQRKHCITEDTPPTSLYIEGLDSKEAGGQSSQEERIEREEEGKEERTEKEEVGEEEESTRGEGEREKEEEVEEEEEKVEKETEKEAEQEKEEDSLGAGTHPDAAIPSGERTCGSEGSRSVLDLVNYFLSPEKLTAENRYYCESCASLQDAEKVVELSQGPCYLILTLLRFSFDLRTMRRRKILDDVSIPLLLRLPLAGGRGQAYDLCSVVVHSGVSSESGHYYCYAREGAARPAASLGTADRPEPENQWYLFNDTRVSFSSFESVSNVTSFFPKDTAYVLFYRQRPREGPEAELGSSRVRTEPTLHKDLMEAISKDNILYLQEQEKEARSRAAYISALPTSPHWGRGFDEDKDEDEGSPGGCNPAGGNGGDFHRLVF
Outline: as §1

[8] = molecular target: T4, UniProt Q9UGI0
T4 sequence (whole entry): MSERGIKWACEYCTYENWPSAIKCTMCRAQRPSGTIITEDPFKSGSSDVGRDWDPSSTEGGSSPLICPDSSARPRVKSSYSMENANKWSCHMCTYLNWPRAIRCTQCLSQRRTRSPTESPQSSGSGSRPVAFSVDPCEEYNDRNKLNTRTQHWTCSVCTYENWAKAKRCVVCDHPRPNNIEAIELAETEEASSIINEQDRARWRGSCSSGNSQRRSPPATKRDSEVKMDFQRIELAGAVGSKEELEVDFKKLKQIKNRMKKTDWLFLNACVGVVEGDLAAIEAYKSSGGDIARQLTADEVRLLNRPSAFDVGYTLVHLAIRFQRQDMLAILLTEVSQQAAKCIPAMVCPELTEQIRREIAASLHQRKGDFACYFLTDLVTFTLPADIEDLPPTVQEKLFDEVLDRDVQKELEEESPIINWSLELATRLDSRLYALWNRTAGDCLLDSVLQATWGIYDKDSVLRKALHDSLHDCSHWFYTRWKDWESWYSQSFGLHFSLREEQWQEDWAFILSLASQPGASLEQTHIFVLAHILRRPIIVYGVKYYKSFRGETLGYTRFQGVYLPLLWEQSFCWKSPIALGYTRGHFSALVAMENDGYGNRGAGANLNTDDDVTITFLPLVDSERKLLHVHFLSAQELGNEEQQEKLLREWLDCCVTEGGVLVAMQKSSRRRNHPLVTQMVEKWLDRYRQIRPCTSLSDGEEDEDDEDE
Outline: as §1

[9] = molecular target: T5, YOD1 (UniProt Q5VVQ6)
T5 sequence (whole entry): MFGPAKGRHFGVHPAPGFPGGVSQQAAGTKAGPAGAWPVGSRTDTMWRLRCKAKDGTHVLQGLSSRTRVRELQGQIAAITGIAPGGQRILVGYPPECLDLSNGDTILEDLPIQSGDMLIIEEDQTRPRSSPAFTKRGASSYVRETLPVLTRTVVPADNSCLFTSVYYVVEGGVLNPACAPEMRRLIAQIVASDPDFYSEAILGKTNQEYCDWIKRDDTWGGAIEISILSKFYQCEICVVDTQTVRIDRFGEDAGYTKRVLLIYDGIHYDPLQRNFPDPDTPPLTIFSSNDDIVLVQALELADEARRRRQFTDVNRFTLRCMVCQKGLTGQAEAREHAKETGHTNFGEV
Outline: as §1

Measured: log2 ratio of Biotin-Ahx-Ub-VS probe labelling

Sequence of UniProt P51784 (P51784 whole entry): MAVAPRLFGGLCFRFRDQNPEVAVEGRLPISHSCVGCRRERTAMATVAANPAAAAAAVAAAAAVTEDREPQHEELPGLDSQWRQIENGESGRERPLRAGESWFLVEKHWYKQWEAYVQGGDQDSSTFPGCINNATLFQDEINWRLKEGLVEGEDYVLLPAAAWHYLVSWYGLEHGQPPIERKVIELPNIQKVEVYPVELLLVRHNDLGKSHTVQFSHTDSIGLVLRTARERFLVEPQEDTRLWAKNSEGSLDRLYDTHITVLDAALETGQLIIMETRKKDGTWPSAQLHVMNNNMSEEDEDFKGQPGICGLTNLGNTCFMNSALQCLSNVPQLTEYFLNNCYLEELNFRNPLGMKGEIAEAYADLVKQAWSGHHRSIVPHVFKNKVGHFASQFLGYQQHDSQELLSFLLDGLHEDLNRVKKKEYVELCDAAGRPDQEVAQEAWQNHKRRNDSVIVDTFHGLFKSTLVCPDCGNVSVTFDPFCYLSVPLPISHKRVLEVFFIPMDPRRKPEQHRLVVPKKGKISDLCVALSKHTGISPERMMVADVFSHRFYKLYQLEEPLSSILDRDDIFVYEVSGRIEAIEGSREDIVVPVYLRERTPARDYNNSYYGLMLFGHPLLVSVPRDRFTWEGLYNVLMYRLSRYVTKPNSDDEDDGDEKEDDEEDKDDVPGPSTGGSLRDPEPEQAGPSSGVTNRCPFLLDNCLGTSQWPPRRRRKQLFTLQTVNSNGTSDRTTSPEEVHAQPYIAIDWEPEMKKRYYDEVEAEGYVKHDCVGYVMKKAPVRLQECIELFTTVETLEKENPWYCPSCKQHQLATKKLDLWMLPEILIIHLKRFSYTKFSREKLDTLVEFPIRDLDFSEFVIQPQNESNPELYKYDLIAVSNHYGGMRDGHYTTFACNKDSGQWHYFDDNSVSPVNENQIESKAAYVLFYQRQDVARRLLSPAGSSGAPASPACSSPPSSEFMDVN
Sequence of USP9X (Q93008 whole entry, the tested form may be a part): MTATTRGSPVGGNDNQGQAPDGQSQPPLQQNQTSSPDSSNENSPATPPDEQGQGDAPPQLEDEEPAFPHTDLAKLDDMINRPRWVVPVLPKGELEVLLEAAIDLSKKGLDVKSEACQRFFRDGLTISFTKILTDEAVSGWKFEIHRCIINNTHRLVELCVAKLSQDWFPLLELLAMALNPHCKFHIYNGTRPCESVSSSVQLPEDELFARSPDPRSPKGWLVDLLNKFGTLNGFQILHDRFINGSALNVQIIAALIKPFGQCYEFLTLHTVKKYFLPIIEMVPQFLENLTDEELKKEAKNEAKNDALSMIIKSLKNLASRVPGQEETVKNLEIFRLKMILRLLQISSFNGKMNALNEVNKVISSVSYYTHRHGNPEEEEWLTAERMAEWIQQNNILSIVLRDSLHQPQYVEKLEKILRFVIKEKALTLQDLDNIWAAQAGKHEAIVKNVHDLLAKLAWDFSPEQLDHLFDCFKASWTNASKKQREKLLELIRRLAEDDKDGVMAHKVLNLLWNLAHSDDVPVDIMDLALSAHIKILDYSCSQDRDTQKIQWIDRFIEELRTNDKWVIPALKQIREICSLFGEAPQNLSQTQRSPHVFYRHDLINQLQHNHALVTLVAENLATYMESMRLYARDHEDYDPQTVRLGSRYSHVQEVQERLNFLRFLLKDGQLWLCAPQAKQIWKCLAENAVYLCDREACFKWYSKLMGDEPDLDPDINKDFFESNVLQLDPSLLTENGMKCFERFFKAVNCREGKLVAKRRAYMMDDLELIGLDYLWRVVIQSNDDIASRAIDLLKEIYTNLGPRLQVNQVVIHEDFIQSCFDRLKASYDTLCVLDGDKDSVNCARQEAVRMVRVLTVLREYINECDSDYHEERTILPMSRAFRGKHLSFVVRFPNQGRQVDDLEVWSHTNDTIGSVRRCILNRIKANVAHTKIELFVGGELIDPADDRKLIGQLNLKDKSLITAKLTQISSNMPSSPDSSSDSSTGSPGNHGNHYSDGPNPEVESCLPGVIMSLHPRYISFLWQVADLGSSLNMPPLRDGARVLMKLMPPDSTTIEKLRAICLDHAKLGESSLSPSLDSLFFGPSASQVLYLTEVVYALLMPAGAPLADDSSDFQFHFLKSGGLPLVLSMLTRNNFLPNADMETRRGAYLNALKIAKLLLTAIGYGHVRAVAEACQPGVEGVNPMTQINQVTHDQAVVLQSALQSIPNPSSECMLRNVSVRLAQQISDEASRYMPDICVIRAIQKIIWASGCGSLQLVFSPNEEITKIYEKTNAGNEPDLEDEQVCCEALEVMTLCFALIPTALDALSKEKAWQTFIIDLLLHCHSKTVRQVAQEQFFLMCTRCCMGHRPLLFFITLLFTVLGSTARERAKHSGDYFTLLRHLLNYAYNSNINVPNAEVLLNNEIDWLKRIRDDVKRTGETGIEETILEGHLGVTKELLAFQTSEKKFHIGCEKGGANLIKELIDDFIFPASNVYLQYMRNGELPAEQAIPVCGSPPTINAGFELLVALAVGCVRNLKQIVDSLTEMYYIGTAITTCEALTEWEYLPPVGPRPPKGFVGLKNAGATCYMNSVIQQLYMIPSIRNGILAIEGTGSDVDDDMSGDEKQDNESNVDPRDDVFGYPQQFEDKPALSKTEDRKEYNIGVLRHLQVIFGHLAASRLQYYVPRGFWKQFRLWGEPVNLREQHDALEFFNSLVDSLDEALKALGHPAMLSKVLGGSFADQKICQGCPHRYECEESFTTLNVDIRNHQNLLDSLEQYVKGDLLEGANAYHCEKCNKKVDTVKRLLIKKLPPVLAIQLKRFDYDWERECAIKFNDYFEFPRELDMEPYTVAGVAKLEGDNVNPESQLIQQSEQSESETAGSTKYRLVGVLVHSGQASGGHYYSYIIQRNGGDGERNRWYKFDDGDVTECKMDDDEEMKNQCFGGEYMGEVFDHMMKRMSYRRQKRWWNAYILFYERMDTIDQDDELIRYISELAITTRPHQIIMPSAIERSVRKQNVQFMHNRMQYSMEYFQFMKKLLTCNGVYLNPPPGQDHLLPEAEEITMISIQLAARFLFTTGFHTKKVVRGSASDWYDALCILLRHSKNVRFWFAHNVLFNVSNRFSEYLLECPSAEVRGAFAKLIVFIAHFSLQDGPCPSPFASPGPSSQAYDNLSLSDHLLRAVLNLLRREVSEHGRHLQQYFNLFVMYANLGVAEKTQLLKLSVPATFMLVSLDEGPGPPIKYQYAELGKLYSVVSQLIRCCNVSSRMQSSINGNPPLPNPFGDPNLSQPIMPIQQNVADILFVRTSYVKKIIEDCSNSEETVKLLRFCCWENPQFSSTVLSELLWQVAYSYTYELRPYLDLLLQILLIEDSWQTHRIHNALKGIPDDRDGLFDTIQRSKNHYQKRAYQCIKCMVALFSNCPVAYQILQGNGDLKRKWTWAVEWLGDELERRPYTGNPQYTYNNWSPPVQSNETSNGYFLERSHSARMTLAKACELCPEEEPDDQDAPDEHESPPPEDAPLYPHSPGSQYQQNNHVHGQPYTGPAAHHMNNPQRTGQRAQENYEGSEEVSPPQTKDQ
Sequence of UniProt O00487 (O00487 whole entry): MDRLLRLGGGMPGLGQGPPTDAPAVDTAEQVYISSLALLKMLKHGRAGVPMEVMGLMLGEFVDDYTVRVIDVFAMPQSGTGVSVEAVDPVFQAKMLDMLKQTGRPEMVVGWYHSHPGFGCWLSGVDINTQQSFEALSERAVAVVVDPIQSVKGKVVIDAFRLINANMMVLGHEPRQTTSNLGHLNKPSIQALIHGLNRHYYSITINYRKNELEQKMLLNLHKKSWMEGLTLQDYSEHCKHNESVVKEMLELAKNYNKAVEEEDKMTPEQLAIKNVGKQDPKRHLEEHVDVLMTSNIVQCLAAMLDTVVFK

O=C(CCl)NCC(=O)N1CCCC1
inactive: [1] -0.168 | [2] -0.0526 | [3] -0.0296 | [4] 0.172 | [5] -0.355 | [6] -0.471 | [7] -0.207 | [8] -0.151 | [9] -0.225
